Screening results as filed in PubChem.
This is a sample that favours compounds with a hit; in the whole collection about 1.6% have one here.
Myeloid diff MLP = myeloid differentiation induction; ER-HoxA9 myeloid progenitors, lysozyme-GFP differentiation, flow cytometry; 360,000 tested, 1% active; calls only at 10 µM;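 active = normalized GFP-positive differentiation at or above the plate's own cutoff, the solvent-only control mean plus 3 SD; inconclusive = no clear call, values can overlap the other calls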;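 also: cells exposed to compound for four days before flow analysis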
N-glyco inh = N-linked glycosylation inhibition; D54 ERlucT glycosylation luciferase reporter, 24 h; percent of 100 nM tunicamycin response; reporter increase, % at 12.5 µM; 360,000 tested, 0.23% active; AID 588692;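 active = mean luciferase reporter signal, scaled so untreated is 0 and the glycosylation-blocking control 100, at or above a set limit in every replicate; inconclusive = mean reaches the limit but not every replicate does; inactive = mean below the limit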;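 also: luciferase carries N-glycosylation sites so blocking glycosylation raises the light; 0% = median of neutral control wells and 100% = median of 100 nM tunicamycin wells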
RAD54 branch = inhibitors of human RAD54 branch migration; Q92698; RAD54 Holliday junction branch migration, FAM/BHQ fluorescence; inhibition, % at 10.4 µM; 360,000 tested, 0.14% active; AID 602329;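 active = mean normalized replicate activity at least 40 and at least half of replicates scoring 40 or more; inconclusive = only one of the two criteria met; inactive = mean below 40 and under half of replicates reaching 40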;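 also: 0% = median of neutral control wells and 100% = median of positive control wells; inhibitors cause a drop in the FAM fluorescence signal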
ABCB6 inh MLPCN = inhibitors of human ABC transporter ABCB6 | fluorescence ratio to DMSO, % at 10 µM | Q9NP58 | AID 602162 | K562-ABCB6 porphyrin accumulation, flow cytometry, 1 h; stronger effect = lower value | 360,000 tested, 0.19% active;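 active = fluorescence ratio to DMSO below 75%, the collection mean minus 3 SD; inconclusive = too few cells collected in the well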;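 also: signal is porphyrin accumulated inside mitochondria; 100% equals median channel fluorescence of DMSO control wells; lower ratio means ABCB6 inhibition with less porphyrin fluorescence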
Target sequence (Q9NP58 whole entry, looked up): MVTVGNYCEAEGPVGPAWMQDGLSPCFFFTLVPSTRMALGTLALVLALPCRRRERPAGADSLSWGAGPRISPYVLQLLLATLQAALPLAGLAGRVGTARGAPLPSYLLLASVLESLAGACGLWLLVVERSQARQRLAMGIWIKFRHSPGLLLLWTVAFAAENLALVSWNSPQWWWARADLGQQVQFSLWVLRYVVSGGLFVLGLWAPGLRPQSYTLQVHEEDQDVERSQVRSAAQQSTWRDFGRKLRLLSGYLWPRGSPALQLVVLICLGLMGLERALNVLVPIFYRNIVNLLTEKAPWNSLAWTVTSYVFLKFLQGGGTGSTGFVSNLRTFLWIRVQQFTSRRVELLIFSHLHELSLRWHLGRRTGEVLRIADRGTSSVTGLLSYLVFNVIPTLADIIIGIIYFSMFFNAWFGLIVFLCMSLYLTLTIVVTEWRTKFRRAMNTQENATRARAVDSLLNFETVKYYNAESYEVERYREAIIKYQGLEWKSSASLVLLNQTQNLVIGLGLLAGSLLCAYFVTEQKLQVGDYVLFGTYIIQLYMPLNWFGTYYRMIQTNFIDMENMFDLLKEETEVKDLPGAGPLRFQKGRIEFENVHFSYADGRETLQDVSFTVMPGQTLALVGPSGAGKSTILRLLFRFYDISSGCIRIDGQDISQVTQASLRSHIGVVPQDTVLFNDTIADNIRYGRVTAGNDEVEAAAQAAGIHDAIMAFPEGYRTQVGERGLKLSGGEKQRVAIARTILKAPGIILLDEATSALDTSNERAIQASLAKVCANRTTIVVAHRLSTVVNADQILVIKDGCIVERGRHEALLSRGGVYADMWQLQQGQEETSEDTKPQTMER
Vif inh = blocks HIV Vif function | AID 602346 | HEK293T cells, Vif self-association by quenched fluorescence, imaging, 24 h | inhibition, % at 7.49 µM | 340,000 tested, 0.35% active; in the data active = inhibition above about 50%, passing the limit was not always enough; inconclusive = no clear call, values can overlap the other calls; inactive = below about 31%
* hit, by the source's call; i = inactive; u = inconclusive; x = not tested or not shown; + = active, no number; ! = not active in a repeat.

SMILES | Myeloid diff MLP | N-glyco inh | RAD54 branch | ABCB6 inh MLPCN | Vif inh
Cc1ccc(S(=O)(=O)N2CCCN(C)c3nc4ccccc4nc32)cc1 | + | -1 | -11 | 128 | -10
COc1ccc(NC(=O)Nc2ccc3c(c2)C(=O)N([C@H](C)CO)C[C@H](C)[C@@H](CN(C)Cc2ccccc2)O3)cc1 | x | x | -2 | x | x
CCCOc1cccc(-c2nn(-c3ccccc3)cc2/C=C(\C#N)C(=O)NCCCn2ccnc2)c1 | + | 0 | -4 | 125 | 10
Cc1ccc(C(=O)N2CCCCC2)cc1NC1=C(Cl)C(=O)N(Cc2ccccc2)C1=O | i | -9 | -2 | 92 | 1
COc1ccc(CN(C)C[C@H]2OCCCC[C@@H](C)Oc3ccc(NC(=O)CCC(F)(F)F)cc3C(=O)N([C@@H](C)CO)C[C@@H]2C)cc1 | x | x | 0 | x | x
O=C(c1cc(-c2cccc(Cl)c2)on1)N1CCc2ccccc2C1 | + | 2 | 0 | 87 | -1
OC[C@@H]1[C@H](c2ccc(/C=C/c3ccccc3)cc2)[C@@H]2CN(Cc3ccncc3)CCCCN12 | x | x | -3 | x | x
C[C@@H]1CCCCO[C@@H](CN(C)C(=O)Nc2ccc(F)cc2)[C@H](C)CN([C@@H](C)CO)C(=O)c2cc(NC(=O)c3ccncc3)ccc2O1 | x | x | -8 | x | x
Cc1noc(C)c1S(=O)(=O)N(C)C[C@@H]1OCCCC[C@@H](C)Oc2ccc(NC(=O)c3ccccc3)cc2C(=O)N([C@@H](C)CO)C[C@H]1C | x | x | -2 | x | x
C[C@H](CO)N1C[C@H](C)[C@@H](CN(C)Cc2cncnc2)Oc2cc(C#C[C@@H](C)O)ccc2S1(=O)=O | x | x | 0 | x | x
CCCCN(C(=O)c1cc(=O)[nH]c2ccccc12)c1c(N)n(CCCC)c(=O)[nH]c1=O | + | 3 | -4 | 102 | x
COc1ccccc1-c1cnc2c(c1)C(=O)N([C@H](C)CO)C[C@H](C)[C@H](CN(C)Cc1ccncc1)O2 | x | x | -2 | x | x
C/C(CC(=O)Nc1cc(C)ccn1)=N\NC(=O)c1cccc(F)c1 | + | 0 | -6 | 97 | 15
COC(=O)c1ccc(C)c(NC(=O)CN(c2cc(OC)ccc2OC)S(C)(=O)=O)c1 | i | 74* | -1 | 98 | 7
CCN(CC)CCNC(=O)c1ccc(NC(C)=O)cc1 | +! | 2 | -20 | 108 | 2
CCc1cc(=O)oc2cc(OC(C)C(=O)NCc3ccccn3)ccc12 (stereo unspecified) | i | 1 | -2 | 100 | 58*
Cc1cc(C)c2cc(C#N)c(N3CCCN(C(=O)c4cnccn4)CC3)nc2c1 | + | 5 | -2 | 110 | 7
COC(=O)c1cccc(Nc2nc(-c3cccnc3)nc3ccccc23)c1 | i | -2 | 3 | 97 | -13
N#C/C(=C/C1=C(N2CCOCC2)C(=C/c2ccc(Cl)cc2Cl)/CC1)C(=O)Nc1ccccc1F | + | 0 | x | i | 0
Cc1noc(C)c1NC(=O)Nc1ccc2c(c1)CC(=O)N([C@H](C)CO)C[C@@H](C)[C@H](CN(C)C(=O)Nc1c(C)noc1C)O2 | x | x | 7 | x | x
CCN1/C(=C2/SC(=S)N(NC(C)=O)C2=O)Sc2ccc(OC)cc21 | i | -1 | -9 | 103 | 71*
CCOc1ccc(NC(C)=O)cc1 | i | 2 | 10 | 101 | -3
CN1/C(=C\C(=S)NC(=O)c2ccccc2Cl)C(C)(C)c2ccccc21 | + | -5 | -1 | 588 | -1
N#C/C(=C/c1ccc(-c2ccc(S(N)(=O)=O)cc2)o1)c1nc2ccccc2s1 | + | 21 | x | 323 | x
CCn1c(=NC(=O)CS(=O)(=O)c2ccc(F)cc2)sc2cccc(OC)c21 | + | -3 | -6 | 101 | -2
SMILES | Myeloid diff MLP | N-glyco inh | RAD54 branch | ABCB6 inh MLPCN | Vif inh
COc1ccc(N2CCN(C(=O)C(=O)c3cn(CC(=O)N4CCOCC4)c4ccccc34)CC2)cc1 | i | -1 | 5 | 100 | -2
CCOC(=O)c1[nH]c2ccc(F)cc2c1NC(=O)CCN1CCOCC1 | i | 1 | x | 95 | 5
CCCC#Cc1ccc2c(c1)O[C@H](CN(C)C(=O)Nc1ccccc1F)[C@@H](C)CN([C@H](C)CO)S2(=O)=O | x | x | -5 | x | x
CCOc1ccc(C2Nc3ccc4ccccc4c3-c3c2c(=O)oc2ccccc32)cc1 (stereo unspecified) | i | 12 | x | 105 | -2
N#Cc1ccc(-c2ccco2)nc1SCC(=O)c1ccc(Cl)cc1 | + | -3 | 6 | 205 | x
COc1cccc2c(C)nc(Nc3nc(CSc4nnc(C)s4)cc(=O)[nH]3)nc12 | + | 3 | 3 | 93 | 1
CN(C)c1ccc(/C=C(/C#N)C(=O)Nc2nc3c(s2)CCN(Cc2ccccc2)C3)cc1 | + | -7 | -24 | 553 | x
CCN(C(=O)c1ccc(C(C)(C)C)cc1)c1nnc(Cn2nnc3ccccc32)s1 | + | -5 | 9 | 99 | -16
COCC(=O)Nc1ccc2c(c1)C(=O)N(C)[C@H]1CC[C@@H](CC(=O)NCCc3ccncc3)O[C@H]1CO2 | x | x | -4 | x | x
O=C(NC[C@H]1[C@H](c2ccccc2)[C@H](CO)N1CC1CCCC1)c1ccncc1 | x | x | 6 | x | x
COc1cc2ccccc2cc1C(=O)Nc1ccc(Cl)cn1 | i | 0 | -12 | 102 | 84*
COc1ccccc1CNC(=O)C[C@H]1C[C@@H]2c3cc(NC(=O)Nc4ccccc4F)ccc3O[C@@H]2[C@@H](CO)O1 | x | x | -7 | x | x
COc1ccccc1C(=O)N1CCN(c2nc3cc(C)cc(C)c3cc2C#N)CC1 | i | 2 | -8 | 104 | 0
CCCCCCCC(=O)C(C)C(=O)N(C)[C@H](Cc1ccc(OC)cc1)C(=O)N(C)[C@H](C(N)=O)C(C)C (stereo partly specified) | i | 0 | -5 | 97 | 11
Cc1cc(C)n(CCNC(=O)c2cc(COc3c(F)cccc3F)on2)n1 | i | 1 | -1 | 98 | 52*
C[C@H]1CN([C@@H](C)CO)C(=O)c2c(c3ccccc3n2C)-c2ccccc2CO[C@@H]1CN(C)C(=O)C1CC1 | x | x | 0 | x | x
COc1ccc(/C=C/C(=O)NCc2cccnc2)cc1 | i | 2 | x | 96 | 1
CCCCN(CC)CCNC(=O)c1cc2cc3ccc(Cl)cc3nc2o1 | + | 2 | 35 | i | -3
O=C(O)c1cccc(Nc2nc(N3CCOCC3)nc(N3CCOCC3)n2)c1 | i | 2 | 10 | 103 | -2
C[C@@H]1CN([C@H](C)CO)C(=O)c2cc(NC(=O)Cc3cn(C)c4ccccc34)ccc2O[C@@H]1CN(C)C(=O)Nc1cccc2ccccc12 | x | x | 3 | x | x
Cc1ccc(C2CC(c3cccs3)=NN2C(=O)CSc2nc(=O)n3cc(C)ccc3n2)cc1 (stereo unspecified) | + | 4 | x | u | x
Nc1ncnc2c1ncn2[C@@H]1O[C@H](CNCC#Cc2ccccc2)[C@@H](O)[C@H]1O | + | 2 | -5 | 100 | 2
CC1(C)Cc2nc3sc4c(SCC(=O)O)ncnc4c3cc2CO1 | i | -4 | x | 101 | -1
COc1ccc(C(=O)Nc2cccc(NC(C)=O)c2)cc1OC | + | 5 | x | 343 | -4
COc1cccc(S(=O)(=O)N(C)C[C@H]2Oc3cc(C4=CCCC4)ccc3S(=O)(=O)N([C@H](C)CO)C[C@@H]2C)c1 | x | x | 3 | x | x
CCN(CC)c1ccc2cc(-c3nnc(-c4ccncc4)o3)c(=O)oc2c1 | + | -3 | -76 | 204 | x
